Out of some 2,000 compounds screened, about 250 (12%) were called active. The sample holds actives, similar compounds and a random draw of the others, so the mix is not that of the screen. Unmarked numbers belong to inactive results. No stated cut-off is given here; in the data, active means hERG blockade below about -20% or above about 20%; inactive means in between.
Molecular target: Voltage-gated inwardly rectifying potassium channel KCNH2 (Homo sapiens) (UniProt Q12809)
Test: KCNH2 potassium channel function modulators, cell-based (AID 376);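 further: 0% = buffer alone and 100% = reference blocker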
Details: hERG-expressing cells, channel activity single-concentration screen; concentration not given here

Sequence of Voltage-gated inwardly rectifying potassium channel KCNH2 (Homo sapiens) (Q12809 whole entry, looked up): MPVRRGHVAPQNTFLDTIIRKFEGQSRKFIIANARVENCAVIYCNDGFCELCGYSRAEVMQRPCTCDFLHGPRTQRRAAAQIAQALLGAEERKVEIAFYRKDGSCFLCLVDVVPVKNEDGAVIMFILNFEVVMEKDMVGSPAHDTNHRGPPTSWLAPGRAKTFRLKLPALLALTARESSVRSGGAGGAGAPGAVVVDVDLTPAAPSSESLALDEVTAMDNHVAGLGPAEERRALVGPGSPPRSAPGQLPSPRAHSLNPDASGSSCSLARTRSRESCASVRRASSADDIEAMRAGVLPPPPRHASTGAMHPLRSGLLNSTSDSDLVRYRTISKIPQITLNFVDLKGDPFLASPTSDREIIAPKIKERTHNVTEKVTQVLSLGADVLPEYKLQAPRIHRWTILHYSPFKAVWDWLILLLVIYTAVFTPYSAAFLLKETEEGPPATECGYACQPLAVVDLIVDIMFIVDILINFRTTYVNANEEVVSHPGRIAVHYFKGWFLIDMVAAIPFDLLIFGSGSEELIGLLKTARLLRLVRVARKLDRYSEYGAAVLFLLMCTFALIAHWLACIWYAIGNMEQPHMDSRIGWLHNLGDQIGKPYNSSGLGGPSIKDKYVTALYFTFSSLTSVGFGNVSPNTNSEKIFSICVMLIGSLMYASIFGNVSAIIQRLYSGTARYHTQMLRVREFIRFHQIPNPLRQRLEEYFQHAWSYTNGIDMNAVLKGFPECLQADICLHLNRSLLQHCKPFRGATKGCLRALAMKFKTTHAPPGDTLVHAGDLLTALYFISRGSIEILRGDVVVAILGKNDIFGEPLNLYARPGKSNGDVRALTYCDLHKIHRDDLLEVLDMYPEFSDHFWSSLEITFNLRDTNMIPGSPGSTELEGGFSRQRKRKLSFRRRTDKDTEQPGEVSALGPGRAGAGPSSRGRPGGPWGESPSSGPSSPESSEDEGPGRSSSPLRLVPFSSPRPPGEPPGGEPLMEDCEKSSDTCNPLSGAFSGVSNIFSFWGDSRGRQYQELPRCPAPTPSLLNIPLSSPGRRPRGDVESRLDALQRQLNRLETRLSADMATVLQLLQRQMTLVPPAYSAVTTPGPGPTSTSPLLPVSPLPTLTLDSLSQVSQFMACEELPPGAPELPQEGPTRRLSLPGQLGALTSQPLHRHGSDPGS

SMILES | hERG blockade
Cc1nnc(S(=O)(=O)c2ccc(N=Nc3c(N)nc(N)nc3N)cc2)s1 | -0.733%
N#CC(=CNc1ccccn1)C(=O)C1CC1 | 0.609%
O=C(O)c1[nH]c(=O)[nH]c(=O)c1CN1CCCCC1 | -7.69%
CN1CCCC1c1cccnc1.O=C(O)c1ccccc1O.O=C([OH2+])c1ccccc1O.O=C([OH2+])c1ccccc1O.O=C([OH2+])c1ccccc1O.[Mn+2] (stereo not given) | 15.5%
CC(=NNc1nc(C)cc(=O)[nH]1)C(=O)O | -18.5%
O=C(NN=Cc1ccc2c(c1)CCC2)c1ccccc1O | 7.38%
CSc1nnnc2ccccc12 | 8.81%
NS(=O)(=O)c1ccc(N=Nc2nc3[nH]cnc(=S)c3[nH]2)cc1 | -16.4%
N=Nc1c(OC(=O)Nc2ccccc2)[nH]c2ccccc12 | 18.5%
O=C1c2ccccc2C(=O)N1CC1(C(=O)O)NCCS1(=O)=O (stereo not given) | 4.44%
CN(C)CCCNc1cc(O)c2c(c1O)C(=O)c1ccccc1C2=O | 42.1% (active)
CC(CCC(=O)O)(c1cc(Br)c(O)c(Br)c1)c1cc(Br)c(O)c(Br)c1 | 5.39%
CC(=O)OC1CCC2(C)C(=CCC3C2CCC2(C)C(c4cc(C(F)(F)F)n(C(C)=O)n4)CCC32)C1 (stereo not given) | 20.6% (active)
CN1CCN(CCCNN)CC1 | -5.53%
COc1ccc2c(Cl)cc(NC(=S)Nc3ccccc3)nc2c1 | -8.81%
O=S(=O)(O)c1cc(N=Nc2cccc3ccccc23)c(O)c2ncccc12 | 10.6%
O=S(=O)(c1cccc(C(F)(F)F)c1)N1c2ccccc2-n2cccc2C1c1cccnc1 (stereo not given) | 18%
O=C(O)CCCCn1cnc2c(=S)nc[nH]c21 | 6.53%
Nc1nc(SCc2ccccc2)c2ncn(Cc3ccccc3)c2n1 | -3.09%
C[N+](C)(C)CCN[N+]1(C)CCCc2ccccc21 (stereo not given) | 13.2%
CCCS(=O)(=O)O | -0.642%
N=C(N)SCc1nc(-c2ccc(Cl)cc2)no1 | -25.1% (active)
Nc1ccc2[nH]cc(CCC(=O)O)c2c1 | 1.56%
Clc1ccc(CSc2ncnc3c2ncn3C2CCCCO2)cc1 (stereo not given) | 24.5% (active)

SMILES | hERG blockade
C[N+](C)(C)CC(=O)NN=Cc1ccncc1 | -9.76%
O=C(O)C(Sc1ccc(Cl)cc1)Sc1ccc(Cl)cc1 | -7.17%
NC(CSC(=O)c1ccccc1)C(=O)O (stereo not given) | 8.51%
Clc1ccc(-c2nnc(-c3cccc4ccccc34)o2)cc1Cl | -2.83%
CCC(N)(C(=O)O)C(C)C (stereo not given) | -13.5%
CN(C)CCNc1nc2c(c(=O)n(C)c(=O)n2C)n1C | 34% (active)
CN(C)CCC(=O)C1(O)CCC2C3CC=C4CC(O)CCC4(C)C3CCC21C (stereo not given) | 2.46%
NC(=O)SCC(=O)Nc1ccc2ncccc2c1 | 8.17%
c1ccc2c(c1)-c1nc3ccccc3cc1C2N1CCOCC1 (stereo not given) | -9.86%
c1cnc2c(c1)ccc1cccnc12 | 56.6% (active)
Clc1cc2c(c(CSC3=NCN(CC4CC4)CN3)c1)OCOC2 | 8.37%
NCCNCC1CCNCC1 | -1.79%
CC(C)C(=O)C(C)(C)CCc1ccccn1 | 1.93%
O=C(O)c1cc(C(=O)C(=O)c2cc(C(=O)O)c(O)c3ccccc23)c2ccccc2c1O | 18.7%
CC(C(=O)O)C(=Cc1ccc2c(c1)OCO2)C(=O)O (stereo not given) | 0.849%
CC(=Cc1ccc(Cl)cc1)C(C)(C)C(=O)O | -2.46%
Cc1cc(C)nc(SCCc2cccc[n+]2C)n1 | 71.5% (active)
CCC1CC(=O)N(SCC(N)C(=O)O)C1=O (stereo not given) | -6%
CC(C)C1OC(C=Cc2ccccc2)OCC1(C)C (stereo not given) | 10.1%
CC(C)NCCC(O)c1cc2ccccc2o1 (stereo not given) | 7.89%
CN1CCN(CC(=O)Nc2cccc3ccccc23)CC1 | 8.36%
C[N+](C)(N)CCC[N+](C)(C)N | -2.4%
O=C(O)c1c2c(c(O)c3c1CN(C1CCCCC1)CO3)OCN(C1CCCCC1)C2 | -1.92%
Oc1cc(CN2COc3ccccc32)c(O)cc1CNC1CCCCC1 | 6.98%

SMILES | hERG blockade
c1ccc(SC(Sc2ccccc2)c2ccc3c(c2)OCO3)cc1 | 15.6%
O=C(O)C1(C(=O)O)CCN(S(=O)(=O)c2ccccc2)CC1 | -10%
CC(=NNc1ccc2ccccc2n1)c1ccccc1O | 8.91%
C[N+](C)(C)c1ncnc2c1ncn2C1CC(O)C(CO)O1 (stereo not given) | -5.95%
O=C(CC(C(=O)O)N1CCOCC1)c1ccccc1 (stereo not given) | 7.79%
Cc1cc2nc3[nH]c4c(Cl)cc(Cl)cc4c3nc2cc1C | -2.06%
CN1CC(c2ccccc2)C(O)(C2(c3ccccc3)CN(C)CC(c3ccccc3)C2=O)C(c2ccccc2)C1 (stereo not given) | 20.8% (active)
Nc1ncnc2nc[nH]c12.Nc1ncnc2nc[nH]c12.[Cl][Pt]([Cl])([Cl])[Cl] | 0.497%
O=C(O)c1cc(=O)[nH]c(SCc2ccccc2)n1 | 0.275%
OC(c1cc(-c2ccc(Cl)cc2)nc2ccccc12)C1CCCCN1 (stereo not given) | 74.7% (active)
c1ccc(CCc2cccnc2)nc1 | 5.71%
CCn1c(CCCc2nc3c([nH]2)c(=O)n(C)c(=O)n3C)nc2c1c(=O)n(C)c(=O)n2C | 25.2% (active)
CCN(CC)COC(=S)S | -4.52%
CC(=O)OC1CCC2(C)C(=CCC3C2CCC2(C)C(C(C)C(=O)O)CCC32)C1 (stereo not given) | -4.67%
Cc1ccc(S(=O)(=O)Oc2cc(S(=O)(=O)O)cc3cc(S(=O)(=O)O)cc(N)c23)cc1 | 11.5%
CC(=O)Nc1ccc(Cc2ccc3[nH]c(=O)cc(C)c3c2)cc1 | 0.318%
O=C(O)CCc1ccc(-c2ccccc2)[nH]1 | -28.1% (active)
O=S(=O)(O)n1ccnc1 (tested in a mixture with another compound) | -15.4%
CCN(CC)CC[n+]1ccc2c(C)c3[nH]c4ccccc4c3c(C)c2c1 | 36.7% (active)
O=C(O)CSc1cc(-c2ccccc2)nc2ccccc12 | -16.2%
CC(C)(C)c1ccc(NS(=O)(=O)c2ccc(N)cc2)cc1 | -2.98%
CN(C)CCCn1c2ccccc2c2cnccc21 | 90.4% (active)
